For some of these results: Entries with a potency or affinity are not part of this list. Activity calls are given as the source filed them.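 How the source made its calls, unless noted: active means hit in primary screen, with calcium signal over 5 SD above buffer well mean in both duplicates; inactive means the rest.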
Columns and labels:
[1] = tested on: TRPC4 beta (transient receptor potential cation channel C4), mouse; assay: TRPC4 cation channel opening, retest – cell-based, Fluo4 calcium, HEK293 TRPC4beta/mu-opioid, duplicates, 10 µM, confirmation (AID 2426;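 active means fluorescence ratio normalized to control raised more than 50% in primary screen plus both repeat runs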;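 on activation: percent rise of integrated ratio over buffer wells lacking compound which define 0%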); conditions: Fluo4 calcium fluorescence, at 10 µM; hits give high values
[2] = tested on: transient receptor potential cation channel C4 beta (TRPC4), mouse; assay: TRPC4 cation channel opening, second retest – cell-based, second round, Fluo4, HEK293 TRPC4beta/mu-opioid, 1 µM, confirmation (AID 2461;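 active means primary screen active and over 50% activation in each of two duplicate runs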;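 on activation: 0% = wells without test compound as baseline of integrated fluorescence ratio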); conditions: Fluo4 calcium fluorescence, at 1 µM; hits give high values
[3] = tested on: TRPC4 (transient receptor potential cation channel C4 beta), mouse; assay: potentiation of DAMGO EC20 TRPC4 response – cell-based, second round, Fluo-4, HEK293 TRPC4beta/mu-opioid, 1 µM, confirmation (AID 2554;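 active means primary screen hit whose fluorescence ratio, in both repeats, exceeds the weak agonist control mean by 3 SD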); conditions: DAMGO EC20, Fluo-4 calcium flux, at 1 µM; hits give high values
[4] = tested on: TRPC4 beta (transient receptor potential cation channel C4), mouse; assay: potentiation of DAMGO EC20 TRPC4 response – cell-based, Fluo-4, HEK293 TRPC4beta/mu-opioid, confirmation (AID 2555;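 active means primary screen hit whose calcium fluorescence ratio, in both repeats, exceeds the weak agonist control mean by 3 SD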); conditions: DAMGO EC20, Fluo-4 calcium flux, at 10 µM; hits give high values
[5] = target: Short transient receptor potential channel 4 (Mus musculus) (UniProt Q9QUQ5); assay: blockers of DAMGO-evoked TRPC4 calcium flux – cell-based, Fluo4, HEK293 TRPC4beta/mu-opioid, confirmation (AID 2636;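 active means calcium signal cut by more than 3 SD below the full-agonist control yet still positive, in both repeats and the earlier primary screen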); conditions: at 10 µM; hits give high values
[6] = target: Short transient receptor potential channel 4 (Mus musculus) (UniProt Q9QUQ5); assay: blockers of DAMGO-evoked TRPC4 calcium flux – cell-based, second round, Fluo4, HEK293 TRPC4beta/mu-opioid, 1 µM, confirmation (AID 2637;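 active means calcium signal ratio cut to more than 3 SD under the fully stimulated control mean yet still positive, in both repeats and the primary screen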;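 on inhibition: percent of integrated ratio relative to wells lacking test compound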); conditions: at 1 µM; hits give high values
[7] = target: Short transient receptor potential channel 4 (Mus musculus) (UniProt Q9QUQ5); assay: potentiation of DAMGO-evoked TRPC4 calcium signal – cell-based, HEK293 TRPC4/mu-opioid, Fluo-4 calcium, EC20 DAMGO, dose response (AID 434941;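 active means earlier screen potentiator hit that boosts the TRPC4 ion channel at some dose, with a dose response; inactive means no potentiation, no dose response, or not a prior hit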;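 further: calcium entry triggered by an EC20 dose of DAMGO at the co-expressed mu-opioid receptor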)
[8] = target: Short transient receptor potential channel 4 (Mus musculus) (UniProt Q9QUQ5); assay: block of DAMGO-driven TRPC4 calcium entry – cell-based, HEK293 TRPC4/mu-opioid, Fluo-4 calcium, dose response (AID 434942;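 active means primary screen inhibitor hit that blocks the TRPC4 channel at some tested dose, yielding a dose curve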)
[9] = target: Short transient receptor potential channel 6 (Mus musculus) (UniProt Q61143); assay: TRPC6 blockade by TRPC4 inhibitor hits – cell-based, HEK293, membrane potential dye, duplicate, selectivity assay for TRPC4 inhibitor project, confirmation (AID 434948;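 active means active in primary screen and both duplicates, each dropping signal beyond three positive-control SD with fluorescence still positive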); conditions: HEK293 TRPC6, membrane potential dye fluorescence, at 10 µM, stimulated with maximal-effect acetylcholine; hits give high values
[10] = target: Short transient receptor potential channel 6 (Mus musculus) (UniProt Q61143); assay: TRPC6 opening by TRPC4 activator hits – cell-based, HEK293, membrane potential dye, duplicate, selectivity assay for TRPC4 activator project, confirmation (AID 434950;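 active means membrane potential signal rise above negative control mean plus 3 SD in both duplicates, also active in the earlier TRPC4 screen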;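 on activation: 0% = buffer only wells and 100% = acetylcholine maximal-effect wells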); conditions: HEK293 TRPC6, membrane potential fluorescence, at 10 µM; activation: hits give high values; outcome: activation
[11] = target: Short transient receptor potential channel 6 (Mus musculus) (UniProt Q61143); assay: positive modulators of mouse TRPC6 channel – HEK293 cells, membrane potential dye, duplicate, selectivity assay for TRPC4 potentiator project, confirmation (AID 434952;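 active means compound raising the membrane signal above positive-control mean plus 3 SD in both repeats, and a primary screen hit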); conditions: HEK293 TRPC6, membrane potential dye fluorescence, at 10 µM, maximal acetylcholine added after compound; hits give high values
[12] = target: Short transient receptor potential channel 4 (Mus musculus) (UniProt Q9QUQ5); assay: calcium flux activators in TRPC4/5HT1a cells, counter-screen for TRPC4 activator project, cell-based, second counter screen, HEK293 TRPC4/5HT1a, Fluo-4 (AID 434977;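 active means calcium signal rise above buffer-control mean plus 5 SD in both duplicates, and also a hit in the primary screen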;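 on activation: plate controls were assay buffer for no effect and maximal serotonin response for full effect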); conditions: Fluo-4 calcium flux, at 10 µM; hits give high values
[13] = serotonin-gated TRPC4 signal block – cell-based, second counter screen, HEK293 TRPC4/5HT1a, Fluo-4, counter-screen for TRPC4 inhibitor project, confirmation (AID 434978;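 active means primary screen active whose calcium signal fell more than 3 SD beyond the full-serotonin control mean in both duplicate plates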;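 further: serotonin given first at submaximal then at maximal dose after compound preincubation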); conditions: Fluo-4 calcium flux, at 10 µM, serotonin added to trigger calcium flux; hits give high values
[14] = tested on: TRPC4 (mouse), co-expressed with 5HT1a in HEK293; assay: enhancement of serotonin-evoked TRPC4 response – cell-based, second counter screen, HEK293 TRPC4/5HT1a, Fluo-4, counter-screen for TRPC4 potentiator project, confirmation (AID 434979;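 active means signal rise over 3 SD above mean of control wells given weak agonist, in both repeats and first screen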); conditions: Fluo-4 calcium flux, at 10 µM, serotonin added at its EC20 dose; hits give high values
[15] = nonspecific calcium rise without TRPC4 – cell-based, HEK293 mu-opioid receptor line, counter-screen for TRPC4 activator project, confirmation (AID 449723); conditions: HEK293 mu-opioid cells, Fluo-4 calcium fluorescence, at 10 µM; hits give high values;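 further: counter screen cells carry the mu-opioid receptor alone and lack TRPC4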
[16] = nonspecific potentiation of DAMGO calcium response – cell-based, HEK293 mu-opioid receptor line, counter-screen for TRPC4 allosteric potentiator project, confirmation (AID 449724;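 active means calcium signal rise more than 3 SD above the low-dose agonist control mean, in both duplicate plates and the primary screen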); conditions: HEK293 mu-opioid receptor cells, Fluo-4 calcium flux, at 10 µM, compound added before EC20 DAMGO stimulus; hits give high values
[17] = nonspecific flux increase, KCNQ1-free cells – parental CHO cells, counter-screen for KCNQ1 potentiator project (AID 493006;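 active means duplicate-averaged activation above buffer control mean plus 5 SD of those controls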;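 on activation: fluorescence ratio of max minus min over baseline after K+ and Tl+ depolarization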); conditions: parental CHO-K1 cells, FluxOR thallium flux, at 10 µM; hits give high values
[18] = target: Potassium voltage-gated channel subfamily KQT member 1 (Homo sapiens) (UniProt P51787); assay: enhancement of KCNQ1 channel thallium flux – FluxOR thallium flux, CHO cells, duplicates, confirmation (AID 493007;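 active means potentiation averaged over duplicate wells exceeding buffer-only control mean by more than 3 SD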;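 further: 0% = buffer-only wells and 100% = R-L3 activator control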); conditions: KCNQ1 cell line, FluxOR thallium flux fluorescence, at 10 µM; hits give high values, % of reference activator effect, buffer zero
[19] = target: Potassium voltage-gated channel subfamily KQT member 2 (Rattus norvegicus) (UniProt O88943); assay: KCNQ2 thallium flux enhancement – KCNQ2-CHO-K1 cells, selectivity assay for KCNQ1 potentiator project (AID 493009;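 active means mean duplicate potentiation above the buffer control mean plus 5 SD of buffer wells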;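 further: assay conditions were tuned for KCNQ1 rather than KCNQ2 modulators; signal is max minus min fluorescence divided by baseline after thallium stimulus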); conditions: FluxOR thallium flux fluorescence, at 10 µM; hits give high values, scaled: buffer 0, activator control 100
[20] = target: Potassium voltage-gated channel subfamily KQT member 1 (Homo sapiens) (UniProt P51787); assay: KCNQ1 activators by electrophysiology – IonWorks patch clamp, KCNQ1-CHO cells, orthogonal assay for KCNQ1 potentiator project, confirmation (AID 493184;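 active means current rise at least 3 SD above the untreated control mean in each of two repeat wells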); conditions: automated patch clamp current, at 10 µM; hits give high values

Chain of Short transient receptor potential channel 6 (Mus musculus) (Q61143 whole entry, looked up): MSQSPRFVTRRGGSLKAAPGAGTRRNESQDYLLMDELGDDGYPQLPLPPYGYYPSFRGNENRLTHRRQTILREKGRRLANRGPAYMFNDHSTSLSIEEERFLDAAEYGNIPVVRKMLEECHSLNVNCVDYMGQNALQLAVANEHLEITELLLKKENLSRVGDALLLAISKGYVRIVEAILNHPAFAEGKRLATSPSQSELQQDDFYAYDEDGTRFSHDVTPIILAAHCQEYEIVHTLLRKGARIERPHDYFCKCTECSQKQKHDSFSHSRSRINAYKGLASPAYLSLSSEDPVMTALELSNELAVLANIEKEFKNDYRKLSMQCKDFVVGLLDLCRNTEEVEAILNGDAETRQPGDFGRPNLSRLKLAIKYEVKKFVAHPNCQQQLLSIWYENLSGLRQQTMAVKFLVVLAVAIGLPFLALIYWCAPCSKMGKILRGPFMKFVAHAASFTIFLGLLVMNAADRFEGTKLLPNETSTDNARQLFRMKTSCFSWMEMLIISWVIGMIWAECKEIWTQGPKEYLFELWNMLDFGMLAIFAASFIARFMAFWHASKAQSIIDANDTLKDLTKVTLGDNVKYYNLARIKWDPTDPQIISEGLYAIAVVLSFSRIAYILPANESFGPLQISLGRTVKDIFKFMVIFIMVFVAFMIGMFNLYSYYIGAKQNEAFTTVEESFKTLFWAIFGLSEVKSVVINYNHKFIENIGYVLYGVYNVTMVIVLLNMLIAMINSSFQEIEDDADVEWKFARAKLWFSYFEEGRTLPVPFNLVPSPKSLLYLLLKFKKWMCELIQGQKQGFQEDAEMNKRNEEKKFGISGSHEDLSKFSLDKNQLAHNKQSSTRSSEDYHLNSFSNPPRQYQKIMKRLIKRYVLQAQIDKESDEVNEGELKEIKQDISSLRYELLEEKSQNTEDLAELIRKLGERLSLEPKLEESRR
Chain of Short transient receptor potential channel 4 (Mus musculus) (Q9QUQ5 whole entry, looked up): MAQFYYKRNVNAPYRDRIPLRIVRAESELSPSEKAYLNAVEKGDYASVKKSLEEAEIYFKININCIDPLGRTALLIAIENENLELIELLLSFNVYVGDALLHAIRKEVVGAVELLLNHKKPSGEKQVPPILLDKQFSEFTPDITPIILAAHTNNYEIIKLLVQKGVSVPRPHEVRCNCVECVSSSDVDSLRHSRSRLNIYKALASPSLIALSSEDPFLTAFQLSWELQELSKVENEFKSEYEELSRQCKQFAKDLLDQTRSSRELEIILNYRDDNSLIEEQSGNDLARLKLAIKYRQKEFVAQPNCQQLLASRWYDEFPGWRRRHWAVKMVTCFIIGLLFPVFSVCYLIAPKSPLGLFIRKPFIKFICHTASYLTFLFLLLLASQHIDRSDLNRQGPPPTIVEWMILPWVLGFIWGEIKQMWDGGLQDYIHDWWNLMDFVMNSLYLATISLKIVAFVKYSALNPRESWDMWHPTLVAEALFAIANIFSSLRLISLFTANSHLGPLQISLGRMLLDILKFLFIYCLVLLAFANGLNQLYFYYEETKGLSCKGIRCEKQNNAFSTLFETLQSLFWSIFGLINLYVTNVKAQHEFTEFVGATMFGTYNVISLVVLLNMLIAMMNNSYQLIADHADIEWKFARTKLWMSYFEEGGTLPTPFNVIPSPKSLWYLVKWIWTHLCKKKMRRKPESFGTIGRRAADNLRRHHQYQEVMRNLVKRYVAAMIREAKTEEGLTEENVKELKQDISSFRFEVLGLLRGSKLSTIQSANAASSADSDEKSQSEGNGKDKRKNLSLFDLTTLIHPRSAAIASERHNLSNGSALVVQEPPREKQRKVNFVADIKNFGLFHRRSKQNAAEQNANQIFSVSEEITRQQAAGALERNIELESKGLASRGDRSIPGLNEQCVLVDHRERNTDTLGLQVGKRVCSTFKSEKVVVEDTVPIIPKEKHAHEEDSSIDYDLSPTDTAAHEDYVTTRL
Chain of Potassium voltage-gated channel subfamily KQT member 1 (Homo sapiens) (P51787 whole entry, looked up): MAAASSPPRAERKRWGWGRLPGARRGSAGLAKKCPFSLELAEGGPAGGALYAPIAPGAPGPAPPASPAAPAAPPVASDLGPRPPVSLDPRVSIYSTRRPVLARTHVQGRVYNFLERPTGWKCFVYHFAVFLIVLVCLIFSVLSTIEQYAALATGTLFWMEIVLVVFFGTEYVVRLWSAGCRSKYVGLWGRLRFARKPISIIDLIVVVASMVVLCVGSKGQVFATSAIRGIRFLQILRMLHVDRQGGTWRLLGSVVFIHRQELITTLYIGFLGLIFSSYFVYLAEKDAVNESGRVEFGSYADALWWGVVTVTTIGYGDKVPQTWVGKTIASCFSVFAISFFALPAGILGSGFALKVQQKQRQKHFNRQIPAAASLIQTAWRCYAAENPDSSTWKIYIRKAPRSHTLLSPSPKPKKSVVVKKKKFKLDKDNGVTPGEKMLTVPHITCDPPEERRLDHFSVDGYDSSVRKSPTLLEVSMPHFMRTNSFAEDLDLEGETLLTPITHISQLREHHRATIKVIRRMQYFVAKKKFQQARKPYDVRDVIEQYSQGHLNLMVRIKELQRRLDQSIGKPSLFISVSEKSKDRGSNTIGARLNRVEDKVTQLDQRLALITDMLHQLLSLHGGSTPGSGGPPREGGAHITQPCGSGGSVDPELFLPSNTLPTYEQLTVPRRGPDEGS
Chain of Potassium voltage-gated channel subfamily KQT member 2 (Rattus norvegicus) (O88943 whole entry, looked up): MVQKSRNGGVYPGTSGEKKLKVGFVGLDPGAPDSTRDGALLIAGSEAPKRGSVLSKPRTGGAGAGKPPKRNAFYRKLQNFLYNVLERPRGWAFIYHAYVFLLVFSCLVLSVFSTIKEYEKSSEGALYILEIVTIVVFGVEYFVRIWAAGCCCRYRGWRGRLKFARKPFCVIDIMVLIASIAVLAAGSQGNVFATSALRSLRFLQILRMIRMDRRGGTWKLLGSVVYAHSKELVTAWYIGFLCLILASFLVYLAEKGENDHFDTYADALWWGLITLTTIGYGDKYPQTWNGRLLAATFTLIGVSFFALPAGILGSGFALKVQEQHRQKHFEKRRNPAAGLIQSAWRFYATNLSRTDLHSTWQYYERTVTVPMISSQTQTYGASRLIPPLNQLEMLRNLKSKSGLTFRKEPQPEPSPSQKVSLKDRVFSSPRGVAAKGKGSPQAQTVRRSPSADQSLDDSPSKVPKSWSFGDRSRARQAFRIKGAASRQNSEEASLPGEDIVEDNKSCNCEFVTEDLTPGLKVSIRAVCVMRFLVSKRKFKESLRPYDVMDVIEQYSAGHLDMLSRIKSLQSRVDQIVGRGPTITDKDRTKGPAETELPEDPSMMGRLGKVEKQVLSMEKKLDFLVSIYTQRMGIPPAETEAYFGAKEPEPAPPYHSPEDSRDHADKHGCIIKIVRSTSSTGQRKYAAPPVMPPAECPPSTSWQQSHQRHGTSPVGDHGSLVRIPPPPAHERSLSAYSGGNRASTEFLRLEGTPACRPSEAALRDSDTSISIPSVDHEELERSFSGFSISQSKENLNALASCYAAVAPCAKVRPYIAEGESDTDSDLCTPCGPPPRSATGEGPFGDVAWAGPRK

O=C(CNS(=O)(=O)c1ccc2ccccc2c1)NCCc1ccccn1
active: activation [1] 110%
inactive: outcome [2] | outcome [3] | outcome [4] | outcome [5] | outcome [6] | outcome [7] | outcome [8] | outcome [9] | outcome [10] | outcome [11] | outcome [12] | outcome [13] | outcome [14] | outcome [15] | outcome [16]

CCCOc1ccc(C(=O)NNC(=S)NC(=O)c2ccccc2)cc1
active: activation [1] 152% | activation [12] 122% | activation [15] 39.5% | activation [17] 180% | potentiation [18] 168% | potentiation [19] 318%
inactive: outcome [2] | outcome [3] | outcome [4] | outcome [5] | outcome [6] | outcome [7] | outcome [8] | outcome [9] | outcome [10] | outcome [11] | outcome [13] | outcome [14] | outcome [16] | outcome [20]

O=C1CC(O)(C(F)(F)F)Oc2c1ccc1ccccc21 (stereo unspecified)
inactive: outcome [2] | outcome [3] | outcome [4] | outcome [5] | outcome [6] | outcome [7] | outcome [8] | outcome [9] | outcome [10] | outcome [11] | outcome [13] | outcome [14] | outcome [16] | outcome [20]
active: activation [1] 216% | activation [12] 119% | activation [15] 102% | activation [17] 222% | potentiation [18] 71.5% | potentiation [19] 270%

CC(C)(C)c1cc(CCC(=O)NNC(=S)NC(=O)c2ccccc2)cc(C(C)(C)C)c1O
inactive: outcome [2] | outcome [3] | outcome [4] | outcome [5] | outcome [6] | outcome [7] | outcome [8] | outcome [9] | outcome [10] | outcome [11] | outcome [13] | outcome [14] | outcome [16] | outcome [20]
active: activation [1] 150% | activation [12] 92% | activation [15] 41.2% | activation [17] 188% | potentiation [18] 61% | potentiation [19] 185%

CC[C@@H](C(=O)[C@@H](C)[C@@H](O)[C@H](C)CCc1ccc(C)c(O)c1C(=O)O)[C@H]1O[C@](CC)([C@H]2CC[C@](O)(CC)[C@H](C)O2)C[C@@H]1C
inactive: outcome [2] | outcome [3] | outcome [4] | outcome [5] | outcome [6] | outcome [7] | outcome [8] | outcome [9] | outcome [11] | outcome [13] | outcome [14] | outcome [16] | outcome [20]
active: activation [1] 472% | activation [10] 58.5% | activation [12] 177% | activation [15] 82.7% | activation [17] 558% | potentiation [18] 149% | potentiation [19] 502%

COc1cccc(C(=O)N(C)CC2CCN(CCc3cccc(C(F)(F)F)c3)CC2)c1
active: activation [1] 93% | activation [2] 77% | activation [10] 62.5%
inactive: outcome [3] | outcome [4] | outcome [5] | outcome [6] | outcome [7] | outcome [8] | outcome [9] | outcome [11] | outcome [12] | outcome [13] | outcome [14] | outcome [15] | outcome [16]

CC(C)(C)c1ccc(C(=O)NC(=S)NNC(=O)c2cccs2)cc1
inactive: outcome [2] | outcome [3] | outcome [4] | outcome [5] | outcome [6] | outcome [7] | outcome [8] | outcome [9] | outcome [10] | outcome [11] | outcome [13] | outcome [14] | outcome [16] | outcome [20]
active: activation [1] 226% | activation [12] 199% | activation [15] 84.8% | activation [17] 136% | potentiation [18] 97% | potentiation [19] 188%

Cc1ccc(OCC(=O)NNC(=S)NC(=O)C(C)(C)C)c(Br)c1
active: activation [1] 120% | activation [10] 24% | activation [12] 90.9% | activation [15] 19.6% | potentiation [18] 73% | potentiation [19] 158%
inactive: outcome [2] | outcome [3] | outcome [4] | outcome [5] | outcome [6] | outcome [7] | outcome [8] | outcome [9] | outcome [11] | outcome [13] | outcome [14] | outcome [16] | outcome [17] | outcome [20]

COc1cccc(CC2(CO)CCCN(Cc3ccccc3-c3ccco3)C2)c1 (stereo unspecified)
active: inhibition [6] 42% | activation [10] 47%
inactive: outcome [1] | outcome [2] | outcome [3] | outcome [4] | outcome [5] | outcome [7] | outcome [9] | outcome [11] | outcome [12] | outcome [13] | outcome [14] | outcome [15] | outcome [16]

COc1ccc(C(=O)NNC(=S)NC(=O)c2ccccc2)cc1
active: activation [1] 130% | activation [10] 32% | activation [12] 87.5% | activation [15] 32.5% | potentiation [18] 58.5% | potentiation [19] 166%
inactive: outcome [2] | outcome [3] | outcome [4] | outcome [5] | outcome [6] | outcome [7] | outcome [8] | outcome [9] | outcome [11] | outcome [13] | outcome [14] | outcome [16] | outcome [17] | outcome [20]

COC(=O)C1=NN(C(=O)c2ccc(C)cc2)C(O)(c2ccc(Cl)cc2)C1 (stereo unspecified)
inactive: outcome [2] | outcome [3] | outcome [4] | outcome [5] | outcome [6] | outcome [7] | outcome [8] | outcome [9] | outcome [11] | outcome [13] | outcome [14] | outcome [16] | outcome [20]
active: activation [1] 160% | activation [10] 315% | activation [12] 96.9% | activation [15] 67.6% | activation [17] 602% | potentiation [18] 280%

Cc1onc(-c2ccccc2)c1C(=O)NNC(=S)NC(=O)c1ccc(Cl)cc1Cl
active: activation [1] 274% | activation [2] 81% | activation [10] 28% | activation [12] 142% | activation [15] 96.9% | potentiation [18] 29.5%
inactive: outcome [3] | outcome [4] | outcome [5] | outcome [6] | outcome [7] | outcome [8] | outcome [9] | outcome [11] | outcome [13] | outcome [14] | outcome [16] | outcome [17] | outcome [19] | outcome [20]

— PubChem BioAssay
